Source: PubChem BioAssay AID2501 (Southern Research Specialized Biocontainment Screening …, 2010)
The whole screen tested about 2,200 compounds, of which about 1,200 (55%) were called active. So high a share suggests a set chosen from earlier hits. Some of the results follow. A number with no mark means an inactive call. No cut-off is given here; in the data, nearly all actives have IC50 up to about 92 µM.

Assay: counter assay for TAg ATPase ADP read-out – biochemical, ADP-Hunter, fluorescence, counter-screen (AID 2501);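 note: purified T antigen ATPase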;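 for inhibition: 0% = enzyme with vehicle and 100% = reference inhibitor wells; higher means more inhibition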
Conditions: series mostly up to 100 µM; inhibition: at the top concentration

| SMILES | inhibition | IC50 |
| --- | --- | --- |
| C/C(CC(=O)Nc1ccc(N(C)C)cc1)=N\NC(=O)c1ccc([N+](=O)[O-])cc1Cl |  | 6.47 µM (active) |
| CCCCOC(=O)c1ccc(NC(=O)CSc2nnnn2C)cc1 | -25.8% |  |
| COc1ccc(NC2CCCN(Cc3cccc4cnccc34)C2)cc1OC (centres undefined) |  | 8.39 µM (active) |
| Nc1ccc2nc(CCCO)[nH]c2c1 |  | 2.74 µM (active) |
| CCn1cnc2cc(NCc3cccc(OC)c3O)ccc21 |  | 3.71 µM (active) |
| O=C(O)c1ccccc1C(=O)NC1=NN(c2ccccc2)CC1 |  | 12.1 µM (active) |
| COc1ccc(S(=O)(=O)N2CCC(NC(=O)c3ccccc3)CC2)cc1 | -31% |  |
| Cc1ccc(S(=O)(=O)CCSC(=N)N)cc1 | -0.73% |  |
| Cc1c(CCC(=O)NCCCC(=O)O)c(=O)oc2cc3oc4c(c3cc12)CCCC4 | -7.81% |  |
| C#CCOCCOCCOCCNc1nc(N2CCN(C(=O)CCCCCCCCCCNC(=O)[C@H](CCCCN)n3cc(C[C@@H](C)CC)nn3)CC2)nc(N2CCN(C(=O)CCCCCCCCCCNC(=O)[C@H](CCCCN)n3cc(C[C@@H](C)CC)nn3)CC2)n1 | 0.98% |  |
| CC/C(=N\NC(=O)CCC(=O)NCc1ccccc1)c1ccc(O)cc1 |  | 9.43 µM (active) |
| Cc1nc2ncccn2c1-c1csc(Nc2ccc(N(C)C)cc2)n1 |  | 7.2 µM (active) |
| O=C(NCC1CCCO1)c1ccc2c(c1)N(Cc1ccc(F)cc1)CCS2 (centres undefined) | 26.3% |  |
| COc1cc(/C=N/N(C)C)cc(Br)c1O |  | 3.75 µM (active) |
| O=C1NC(=S)CN1c1ccccc1 | 11.1% |  |
| CCOc1cc(/C=N/n2cnnc2)ccc1O |  | 6.86 µM (active) |
| COc1cc(/C=N\Nc2nc(-c3cccs3)c(NC(C)=O)s2)ccc1O |  | 4.67 µM (active) |
| O=[N+]([O-])c1ccc(SCCc2ccncc2)cc1 | -30.2% |  |
| C/C(CCc1ccccc1)=N\NC(=S)NCCc1ccccc1 | 16.8% |  |
| CCOc1ccccc1NC(=O)NC(C)c1ccncc1 (centres undefined) | 14.3% |  |
| Cc1nc(C)c(-c2csc(Nc3ccc(N)cc3)n2)s1 |  | 7.48 µM (active) |
| CCc1ccc2cccc3c2c1N=CN3C |  | 8.65 µM (active) |
| CC1C/C(=C/c2ccco2)C(=O)/C(=C/c2ccco2)C1 (centres undefined) | 28.2% |  |
| Cc1ccc2c(c1)NC(=O)c1cccnc1N2 |  | 4.54 µM (active) |
| COc1ccccc1NC(=O)Oc1ccc(NC(=O)c2ccco2)cc1 |  | 3.94 µM (active) |
| Oc1ccc(N=Cc2ccc(O)c(O)c2)cc1 |  | 2.65 µM (active) |

| SMILES | inhibition | IC50 |
| --- | --- | --- |
| COC(=O)NNC(=O)c1ccccc1C | -37.6% |  |
| Cc1cccc(NC(=S)N2CCCN(c3ncccc3[N+](=O)[O-])CC2)c1 | -0.13% |  |
| O=C(Nc1ccc(O)cc1)c1ccc2c(c1)C(=O)N(N1C(=O)c3ccccc3C1=O)C2=O |  | 6.05 µM (active) |
| Cc1cnc(C(=O)Nc2ccc(S(=O)(=O)NCC(C)C)cc2)cn1 | 3.46% |  |
| CCCc1cc(=O)oc2cc(C)c(CN3CCCC3)c(O)c12 | -145% |  |
| O=C1NC(=S)SC1=C1CCCC1 | 23.6% |  |
| O=c1c2ccccc2sn1-c1cc(S(=O)(=O)N2CCOCC2)ccc1N1CCOCC1 |  | 12.5 µM (active) |
| COc1cc(/C=C2\C(=O)NN(c3ccccc3)C2=O)cc([N+](=O)[O-])c1O |  | 59.3 µM (active) |
| COc1ccc(NC(=S)N/N=C/c2ccc(F)c(F)c2)cc1 |  | 23.4 µM (active) |
| O=C(c1ccc([N+](=O)[O-])cc1)N1CCN(c2cccc3[nH]ccc23)CC1 |  | 8.91 µM (active) |
| COc1cc(/C=N\NC(=O)CC(=O)NCCc2ccccc2)ccc1O |  | 3.22 µM (active) |
| COc1ccc(-c2c(C)nn3c(-c4ccccc4)cc(C)nc23)cc1 | -13.8% |  |
| COc1cccc2c(N/N=C/c3ccc(O)c(O)c3)cc(C)nc12 |  | 10.2 µM (active) |
| O=S(=O)(c1cccs1)N1CCN(c2ccc(O)cc2)CC1 |  | 5.21 µM (active) |
| Cc1cc(C)nc(SSc2nc(C)cc(C)n2)n1 | -11% |  |
| O=c1[nH]sc2ccccc12 | 14.1% |  |
| C[C@@H](NC(=O)/C(C#N)=C/c1ccc(O)c(O)c1)c1ccccc1 |  | 4.73 µM (active) |
| COc1ccc(-c2cc(-c3ccco3)[nH]c(=O)c2C#N)cc1OC | -30% |  |
| COc1ccc(N2C(=S)NC3c4cc(Cl)ccc4OC2(C)C3C(=O)N(C)C)cc1 (centres undefined) | 12.2% [at 50 µM] |  |
| Nc1ccc(OC(=O)Nc2ccc(O)cc2)cc1 |  | 3.47 µM (active) |
| N#Cc1c(SCC(=O)Nc2nncs2)sc2c(O)cc(=O)[nH]c12 | 17.1% |  |
| O=C(c1nnsc1S(=O)c1ccc(Cl)cc1)N1CCOCC1 (centres undefined) | -15.7% |  |
| O=C(Nc1ccc(S(=O)(=O)N2CCCC2)cc1)N1c2ccccc2Sc2ccccc21 | 1.56% |  |
| O=C(CCSc1ccccc1)Nc1ncccn1 | 19.5% |  |
| Cn1c(=O)oc2cc(S(=O)(=O)Nc3ccc(O)cc3)ccc21 |  | 3.81 µM (active) |
| COc1cccc(C2C([N+](=O)[O-])=C(N)Oc3cc(C)oc(=O)c32)c1 (centres undefined) | -29.3% |  |

| SMILES | inhibition | IC50 |
| --- | --- | --- |
| O=C(c1cccs1)N1CCN(C(=O)C2CCCO2)CC1 (centres undefined) | 18.1% |  |
| COc1cc(/C=N/NC(=O)C(=O)NCc2ccco2)ccc1O |  | 5.14 µM (active) |
| ClCC1=Nc2cccc3cccc(c23)N1 |  | 4.21 µM (active) |
| Cc1ccc(S(=O)(=O)/N=C2/NC(=O)/C(=C\c3ccco3)S2)cc1 | -7.12% |  |
| Cc1cccc(/C=N/n2c(-c3ccncc3)n[nH]c2=S)c1 |  | 88.6 µM (active) |
| Nc1cc(S(=O)(=O)c2ccc(O)c(N)c2)ccc1O |  | 3.9 µM (active) |
| O=C(COC(=O)COc1cccc(C(F)(F)F)c1)NC1CCCC1 | 2.64% |  |
| O=C(CSc1cccc2cccnc12)N/N=C/c1ccc(O)cc1 |  | 4.35 µM (active) |
| CN1/C(=C\C=N\NC(=O)c2ccc(O)cc2)C(C)(C)c2ccccc21 |  | 8.51 µM (active) |
| COc1ccccc1N1CSC2=C(C#N)C(c3ccc(SC)cc3)CC(=O)N2C1 (centres undefined) |  | 27.8 µM (active) |
| Cc1cc(C)c(S(=O)(=O)Nc2cc(SCC(=O)O)c(O)c3ccccc23)cc1C | -494% |  |
| CC1(OC(=O)C2CCCC2)C(=O)C=C2C=C(c3ccsc3)N(Cc3ccco3)C=C2C1=O (centres undefined) | 6.05% |  |
| Nc1ccccc1-c1nc2ccccc2s1 | -0.48% |  |
| O=C(O)/C=C/c1ccc(O)c(O)c1 |  | 6.76 µM (active) |
| Cc1[nH][nH]c(=O)c1C(c1ccc(-c2cccc(Cl)c2)o1)c1c(C)[nH][nH]c1=O | -31.4% |  |
| COc1ccc(-n2c(=O)c3c4c(sc3n3c(=S)[nH]nc23)CCC4)cc1 |  | 12 µM (active) |
| Cc1cccc(C)c1NCC(=O)N1CCN(Cc2ccccc2)CC1 | -18.3% |  |
| CS(=O)(=O)c1ccc(N)c(SSc2cc(S(C)(=O)=O)ccc2N)c1 | 23.8% |  |
| COc1ccccc1N1C(=O)C=C(Sc2nc(C)cc(C)n2)C1=O | 10.2% |  |
| Nc1ncnc2oc(-c3ccco3)c(-c3ccco3)c12 | -28.1% |  |
| S=c1[nH]nc(NCCCN2CCOCC2)s1 |  | 52.3 µM (active) |
| COc1cc(/C=N/NS(=O)(=O)c2ccc(Br)cc2)ccc1O |  | 14.6 µM (active) |
| O=c1c2cc(N3CCOCC3)ccc2[nH]c(=S)n1Cc1ccco1 | 26.4% |  |
| C=CS(=O)c1sc(Cl)c(N2CCOCC2)c1[N+](=O)[O-] (centres undefined) | -0.59% |  |
| COc1cc(/C=C2\C(=N)N3N=C(S(C)(=O)=O)SC3=NC2=O)ccc1OS(=O)(=O)c1ccc(C)cc1 |  | 28.6 µM (active) |
| COc1ccc(N2CSC3=C(C#N)C(c4cc(OC)c(OC)cc4OC)CC(=O)N3C2)c(OC)c1 (centres undefined) |  | 78.4 µM (active) |

| SMILES | inhibition | IC50 |
| --- | --- | --- |
| N#Cc1c(N2CCCCC2)nc(N)c2c(N)nc(SCC(=O)O)cc12 | -21.9% |  |
| CCOC(=O)C1=C(O)/C(=C/c2cccc(OC)c2O)N=C1C |  | 7.3 µM (active) |
| Cc1ccc(N2CSC3=C(C#N)C(c4cccs4)CC(=O)N3C2)cc1 (centres undefined) |  | 23.6 µM (active) |
| CCOC(=O)CN(C(=O)CSc1nnc2c(n1)[nH]c1ccccc12)c1ccccc1 | -20.1% |  |
| CCN(CC)c1ccc(NC(=O)CSc2nnc(N)s2)cc1C |  | 8.65 µM (active) |
| Cn1c(SCC(=O)c2ccc(O)c(O)c2)nnc1-c1cccs1 |  | 15.9 µM (active) |
| C/C(Cl)=C\Cn1c(N2CCCC2)nc2c1c(=O)[nH]c(=O)n2C | 12.8% |  |
| COCCNC(=S)N/N=C(\C)c1ccc(O)cc1 |  | 3.77 µM (active) |
| O=C(NNC(=O)c1ccccc1-n1cccc1)c1ccc(Cl)cc1Cl | -18% |  |
| COC(C(=O)N/N=C(\C)CC(=O)Nc1ccc(N(C)C)cc1)c1ccccc1 (centres undefined) |  | 6.98 µM (active) |
| O=C(COc1cccnc1[N+](=O)[O-])c1ccc(Cl)s1 |  | 39.2 µM (active) |
| CCCNC(=O)c1ccc2c(=O)c(O)c(-c3cccc(Br)c3)[nH]c2c1 | 22.1% |  |
| CC(=O)Nc1cccc(C(=O)OCC(=O)Nc2nnc(-c3ccccc3)o2)c1 | 24.2% |  |
| CC(=O)O[C@H]1C[C@@]2(C)[C@@H](C[C@@H](O)[C@H]3[C@@]4(C)CC[C@@H](O)[C@@H](C)C4CC[C@@]32C)/C1=C(\CCC=C(C)C)C(=O)O (some centres undefined) | 28.7% |  |
| Cc1cc(OCC(=O)N2CCN(c3ccc(F)cc3)CC2)c2c(C)cc(=O)oc2c1 | -42.5% |  |
| O=C(NCc1ccco1)Nc1cccs1 | 13.2% |  |
| COC(=O)C1=C(O)/C(=C/c2cccc(OC)c2O)N=C1C |  | 6.57 µM (active) |
| Oc1ccc(-c2nc3ncccn3c2Nc2ccc3c(c2)OCO3)cc1 |  | 5.13 µM (active) |
| Cc1ccc(S(=O)(=O)N2CCCOC2CNC(=O)C(=O)NCCc2c[nH]c3ccccc23)cc1 (centres undefined) | 18.5% |  |
| O=c1c2c3c(sc2n2c(=S)[nH]nc2n1-c1ccccc1)CCC3 |  | 18.4 µM (active) |
| CCN(CC)c1ccc(NC(=O)c2cccc(F)c2)c(C)c1 |  | 9.01 µM (active) |
| COc1ccc(N2CCC(CNC(=O)Nc3ccccc3)C2)cc1 (centres undefined) |  | 8.01 µM (active) |
| CN1CCc2cccc3c2[C@@H]1Cc1ccc(O)c(O)c1-3 | -223% |  |
| Cc1nn(-c2ccc(Cl)cc2)c2[nH]c(=O)c(CNCc3ccc4c(c3)OCO4)cc12 | -5.68% |  |
| Nc1ccc(-c2nc3cc(N)ccc3n2CCO)cc1 |  | 9.16 µM (active) |
| Cc1nnc(SCC(=O)Nc2ccc(N(C)C)cc2)n(N)c1=O |  | 5.56 µM (active) |
